According to PubChem BioAssay (NCI):
Where “and” joins values, the source holds several entries; their conditions need not be identical. Equal entries are not always repeated. The panel holds about 79,000 compounds, 15% with a hit somewhere; the sample as a whole holds those more often. Rule as the data show it: active = growth inhibition above about 70%; inactive = the rest.

Key:
[1] = NCI Yeast Anticancer Drug Screen. Data for the rad50 strain (AID 155);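 also: 0% = growth of vehicle-only cultures of the same strain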; conditions: S. cerevisiae rad50 strain growth inhibition; at 50.0 µM; hits give high values
Procedure, shortened: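 Inhibition values express reduced yeast growth in compound-treated cultures relative to vehicle-treated controls.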

[2] = NCI Yeast Anticancer Drug Screen. Data for the mec2-1 strain (AID 157); conditions: S. cerevisiae mec2-1 strain, at 50.0 µM, hits give high values
Procedure, shortened: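 Vehicle-treated cultures served as reference for growth inhibition of compound-exposed mec2-1 yeast.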

[3] = NCI Yeast Anticancer Drug Screen. Data for the sgs1 mgt1 strain (AID 161);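 also: 0% = growth of cultures given vehicle only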; conditions: S. cerevisiae sgs1 mgt1 strain, at 50.0 µM, hits give high values
Procedure, shortened: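 Genetically altered yeast, compound exposure, growth inhibition relative to vehicle.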

[4] = NCI Yeast Anticancer Drug Screen. Data for the cln2 rad14 strain (AID 165);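 also: 0% = growth equal to vehicle treated cultures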; conditions: S. cerevisiae cln2 rad14 strain, at 50.0 µM, hits give high values
Procedure, shortened: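 Each compound was tested on cln2 rad14 yeast. Inhibition of growth was calculated against vehicle-exposed controls.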

[5] = NCI Yeast Anticancer Drug Screen. Data for the bub3 strain (AID 167); conditions: S. cerevisiae bub3 mutant strain, at 50.0 µM, hits give high values
Procedure, shortened: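 Steps: expose the mutant yeast strain to compound; grow alongside vehicle-treated cultures; measure growth; express inhibition against the vehicle cultures.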

[6] = NCI Yeast Anticancer Drug Screen. Data for the mlh1 rad18 strain (AID 175); conditions: S. cerevisiae mlh1 rad18 strain growth inhibition; at 50.0 µM; hits give high values
Procedure, shortened: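 Vehicle-treated cultures served as the reference for growth inhibition in a yeast strain carrying DNA damage repair alterations exposed to each compound.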

Measured: growth inhibition

CCCCOC(=O)c1ccc(O)cc1
inactive: [1] 25.4% and 23% | [2] -2.95% and -1.8% | [3] 8.7% and -6.55% | [4] 3.55% and -11.2% | [5] 8.75% and 33.6% | [6] 23.4% and 48%

O=c1c(O)c(-c2ccc(O)c(O)c2)oc2cc(O)ccc12
inactive: [1] -15.2% and -57% | [2] -14.6% and -40.4% | [3] -3.25% and -24.9% | [4] 0.2% and -25% | [5] -15.1% and -48.1% | [6] -3.7% and -37.3%

COC1OC2COC(c3ccccc3)OC2C(OC(C)=O)C1OC(C)=O (configuration not stated)
inactive: [1] 15.4% and 5.85% | [2] 10.2% and 6.9% | [3] 2.1% and 4.05% | [4] 2.4% and 2.9% | [5] 38.8% and 10% | [6] 19.9% and -14.9%

CCOC(=O)CC1(O)C=CC(=O)C=C1
inactive: [1] 9.25% and 14.2% | [2] 0.5% and -5.6% | [3] 0.55% and -5.1% | [4] 15.1% and 21.2% | [5] 6.65% and 22.9% | [6] -6.2% and 36.4%

O=S(=O)(O)c1cc(N=Nc2cc(S(=O)(=O)O)c3cccnc3c2O)ccc1/C=C/c1ccc(N=Nc2cc(S(=O)(=O)O)c3cccnc3c2O)cc1S(=O)(=O)O
inactive: [1] -16.7% and 18.6% | [2] -17.4% and 7.65% | [3] -26.5% and 7.4% | [4] -24.4% and -55.5% | [5] -18.6% and -62.5% | [6] -111% and -27.9%

Nc1nc(N)c(Br)c(=O)[nH]1
inactive: [1] -11.3% and 9% | [2] -36.4% and -24.6% | [3] -11.3% and -38.1% | [4] 12.2% and -83.6% | [5] -10.9% and -13.3% | [6] -6.75% and -21.4%

CC(=O)OCC1OC(n2c(N)c(C#N)c(C)c(C#N)c2=S)C(OC(C)=O)C(OC(C)=O)C1OC(C)=O (configuration not stated)
inactive: [1] -25.4% and -28% | [2] -13% and -5.75% | [3] -7.1% and -10.7% | [4] -30.7% and -44.5% | [5] 3.55% and -1.5% | [6] -1.85% and -27.7%

CC12CCC(C1)C(C)(C)C2OC(=O)c1ccccc1C(=O)O (configuration not stated)
inactive: [1] 11.5% and 22.9% | [2] 29.1% and -13.2% | [3] 20.4% and -25.9% | [4] 4.6% and -8.6% | [5] 13.8% and 1.3% | [6] 8.9% and 5.2%

O=[N+]([O-])C(CO)(CO)CO
inactive: [1] -11.3% and 11.1% | [2] -6.25% and 1.95% | [3] -6% and 6.85% | [4] -22.4% and 3.45% | [5] -2.55% and 2.6% | [6] -7.2% and 2.65%

CC(=O)Nc1ccccc1Cl
inactive: [1] 31.6% and 6% | [2] 6.7% and -9.05% | [3] 14.2% and -20.4% | [4] 24.9% and -20.1% | [5] 20.2% and -15.1% | [6] -11.4% and 21.4%

O=C1C=CC(=O)O1 (tested in a mixture with another compound)
inactive: [1] 13.5% and 5.85% | [2] 18% and 1.85% | [3] 10.6% and 2.55% | [4] 38.1% and 4.45% | [5] 30.9% and 17% | [6] 22.4% and 13.3%

O=c1[nH]c(=O)n(C2OC(CO)C(O)C2O)c2ncncc12 (configuration not stated)
inactive: [1] 3.15% and 12.4% | [2] 5.7% and 4.75% | [3] 31.2% and -0.75% | [4] 4.9% and 8.8% | [5] 16.4% and -30.4% | [6] -39.8% and -25.5%

Nc1ccc2nc[nH]c2c1
inactive: [1] -15.3% and 18.9% | [2] -7.6% and -4.65% | [3] -7.55% and -18.6% | [4] 14.7% and 16.6% | [5] 2.25% and -1% | [6] -0.9% and 14.3%

CC(=O)NC(Cc1ccccc1)C(=O)O (configuration not stated)
inactive: [1] 11.1% and -7.55% | [2] -3% and -7.6% | [3] 15.7% and 4.25% | [4] 6.3% and -52.9% | [5] 6.25% and -14.1% | [6] -18.3% and -27.1%

ClCC(CCl)(CCl)CCl
inactive: [1] 24.6% and 1.15% | [2] 6.95% and -12.9% | [3] 13.4% and 7.95% | [4] 6% and 20.1% | [5] 12.3% and -0.2% | [6] 5.85% and 1.45%

COc1cc2c(c(OC)c1OC)-c1ccc(OC)c(=O)cc1C([N+](C)(C)C)CC2 (configuration not stated)
inactive: [1] 21.2% and -13.3% | [2] 12.3% and 7.7% | [3] 16.9% and -18.1% | [4] -0.65% and -11.1% | [5] -3% and -0.4% | [6] 25.5% and 7.4%

O=C1NC2OC(CO)C(O)C(O)C2O1 (configuration not stated)
inactive: [1] -44.6% and -35.5% | [2] -7.65% and -15.7% | [3] -51% and -63% | [4] -24.5% and -10.2% | [5] -61.6% and -22.9% | [6] -64.4% and -54.4%

Cc1ccc(C)c(NC(=O)CC2Sc3ccccc3NC2=O)c1 (configuration not stated)
inactive: [1] -0.4% and -7.3% | [2] -25.8% and -19.4% | [3] 8.4% and -28.5% | [4] 21.9% and 8.45% | [5] 26.3% and 10.3% | [6] -5.05% and -88%

O=C(O)/C=C/c1cccc(Cl)c1
inactive: [1] 14.2% and -11.2% | [2] 10.2% and -19.9% | [3] 3.25% and -12.2% | [4] -16.1% and 13.5% | [5] -6.7% and -28.2% | [6] 24.8% and 23.6%

CC(=O)c1c(-c2ccc(Cl)cc2)c(C#N)c(=S)n(C2OC(CO)C(O)C(O)C2O)c1-c1ccccc1 (configuration not stated)
inactive: [1] 5.1% and 4.5% | [2] 1.95% and 6.1% | [3] 28.1% and 34.5% | [4] 33.1% and -7.6% | [5] -2.95% and 39.5% | [6] 56.6% and 15.9%

O=C1OC(=O)C2C3CCCCC3=C3CCCCC3C12 (configuration not stated)
inactive: [1] 2.7% and 11.1% | [2] 41.5% and -8.4% | [3] -3.25% and 4.25% | [4] 8.6% and -9.1% | [5] 22.2% and 3.9% | [6] -5.3% and 13.6%

O=c1c([N+](=O)[O-])c[nH]c2cc(Cl)ccc12
inactive: [1] -38.3% and 6.4% | [2] 2.25% and -2.2% | [3] -19.2% and 8.3% | [4] 0.25% and 35.5% | [5] -6% and 11.6% | [6] -33.7% and 15.8%
